Values joined by “and” are separate entries in the source; they are usually repeats but may differ in a detail not shown here. Equal values may be shown once. In all, about 5,500 compounds went through this assay and about 2,000 (36%) were called active. About 18% were inconclusive and are not listed. No stated cut-off is given here; in the data, active means normalized growth mostly below about 0.91 (no sharp cut-off); inconclusive means no clear call, values can overlap the other calls; inactive means mostly above about 0.92. The list shows a part of the results.
Test: chemical genetic growth profiling, strain panel (AID 1159580);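 further: tested at 20 µM; growth read once vehicle control cultures reached saturation at 30 °C; 1 = growth at the plate median or of vehicle wells; lower values mean less growth of the strain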
Conditions: S. cerevisiae deletion strains, growth OD

Measured: normalized growth

COc1ccc2ccc(=O)oc2c1
inactive: locus YAL013W, strain DEP1, hits give low values 1.01 | locus YAL021C, strain ccr4, hits give low values 1 | locus YAL026C, strain drs2, hits give low values 1 | locus YAL030W, strain snc1, hits give low values 1 | locus YBL061C, strain skt5, hits give low values 1 | locus YBR009C, strain hhf1, hits give low values 1.02 | locus YBR021W, strain FUR4, hits give low values 0.997 | locus YBR023C, strain chs3, hits give low values 1.01 | locus YBR171W, strain sec66, hits give low values 0.988 | locus YBR229C, strain ROT2, hits give low values 1.02 | locus YBR231C, strain swc5, hits give low values 0.987 | locus YBR279W, strain paf1, hits give low values 1 | locus YCL011C, strain gbp2, hits give low values 0.98 | locus YCL016C, strain dcc1, hits give low values 1 | locus YCL029C, strain bik1, hits give low values 0.999 | locus YCL061C, strain MRC1, hits give low values 1 | locus YCL069W, strain vba3, hits give low values 0.988 | locus YCR088W, strain abp1, hits give low values 0.992 | locus YDL005C, strain med2, hits give low values 0.996 | locus YDL035C, strain GPR1, hits give low values 1.04 | locus YDL040C, strain nat1, hits give low values 1 | locus YDL074C, strain BRE1, hits give low values 1.04 | locus YDL101C, strain DUN1, hits give low values 1.01 | locus YDL185W, strain tfp1, hits give low values 1.03 | locus YDL192W, strain arf1, hits give low values 1.01 | locus YDR001C, strain nth1, hits give low values 0.991 | locus YDR069C, strain doa4, hits give low values 0.99 | locus YDR101C, strain arx1, hits give low values 0.985 | locus YDR137W, strain rgp1, hits give low values 0.977 | locus YDR150W, strain NUM1, hits give low values 1.01 | locus YDR159W, strain sac3, hits give low values 0.973 | locus YDR162C, strain NBP2, hits give low values 1.03 | locus YDR195W, strain ref2 1.01 | locus YDR297W, strain sur2, hits give low values 1 | locus YDR318W, strain mcm21, hits give low values 1.02 | locus YDR334W, strain swr1, hits give low values 0.987 | locus YDR335W, strain msn5, hits give low values 0.998 | locus YDR388W, hits give low values 1.04 | locus YDR392W, strain spt3, hits give low values 0.964 | locus YDR502C, strain sam2, hits give low values 1.02 | locus YEL003W, strain gim4, hits give low values 1.01 | locus YEL037C, strain rad23, hits give low values 1 | locus YEL061C, strain CIN8 (second series), hits give low values 0.983 | locus YEL061C, strain CIN8, hits give low values 1.01 | locus YER015W, strain faa2, hits give low values 1 | locus YER016W, strain bim1, hits give low values 1 | locus YER110C, hits give low values 1.02 | locus YER111C, strain swi4, hits give low values 0.998 | locus YER155C, strain BEM2 (second series), hits give low values 0.97 | locus YER155C, strain BEM2, hits give low values 1 | locus YER167W, strain BCK2, hits give low values 1.01 | locus YFR010W, strain ubp6, hits give low values 0.98 | locus YGL078C, strain dbp3, hits give low values 1.01 | locus YGL086W, strain mad1, hits give low values 1.02 | locus YGL167C, strain pmr1, hits give low values 1.02 | locus YGL173C, strain kem1, hits give low values 1.02 | locus YGL227W, strain vid30, hits give low values 0.983 | locus YGL240W, strain doc1, hits give low values 0.973 | locus YGL248W, strain PDE1, hits give low values 1.05 | locus YGL253W, strain hxk2, hits give low values 0.986 | locus YGR135W, strain pre9, hits give low values 1.01 | locus YGR252W, strain gcn5, hits give low values 0.964 | locus YHR013C, strain ard1, hits give low values 1.04 | locus YHR027C, strain rpn1, hits give low values 0.999 | locus YHR030C, strain SLT2, hits give low values 1.02 and 0.994 | locus YHR079C, strain IRE1 (second series), hits give low values 1.01 | locus YHR079C, strain IRE1, hits give low values 0.997 | locus YHR094C, strain hxt1, hits give low values 1.04 | locus YHR129C, strain ARP1, hits give low values 1.02 | locus YHR142W, strain chs7, hits give low values 1.01 | locus YHR200W, strain rpn10, hits give low values 1.01 | locus YIL066C, strain RNR3, hits give low values 1.02 | locus YIL073C, strain SPO22, hits give low values 1.11 | locus YIL125W, strain kgd1, hits give low values 1.03 | locus YIR030C, strain dcg1, hits give low values 1.01 | locus YJL092W, strain hpr5, hits give low values 0.998 | locus YJL095W, strain BCK1 (second series), hits give low values 1.01 | locus YJL095W, strain BCK1, hits give low values 1.01 and 1.02 | locus YJL115W, strain asf1, hits give low values 0.992 | locus YJL129C, strain trk1, hits give low values 0.99 | locus YJL134W, strain LCB3, hits give low values 1.01 | locus YJL154C, strain vps35, hits give low values 0.999 | locus YJL164C, strain tpk1, hits give low values 1.02 | locus YJL166W, strain qcr8, hits give low values 1.01 | locus YJL168C, strain set2, hits give low values 1.02 | locus YJL187C, strain SWE1 (second series), hits give low values 1.02 | locus YJL187C, strain SWE1, hits give low values 0.995 | locus YJR066W, strain TOR1, hits give low values 0.934 | locus YKL009W, strain mrt4, hits give low values 1 | locus YKL068W, hits give low values 1.04 | locus YKL085W, strain MDH1 (second series), hits give low values 1.02 | locus YKL085W, strain MDH1, hits give low values 1.02 | locus YKL160W, strain elf1, hits give low values 1.02 | locus YKR001C, strain vps1, hits give low values 1.03 | locus YKR026C, strain gcn3, hits give low values 0.98 | locus YKR091W, strain srl3, hits give low values 1.02 | locus YLL001W, strain dnm1, hits give low values 0.985 | locus YLL026W, hits give low values 1 | locus YLL041C, strain sdh2, hits give low values 0.996 | locus YLR027C, strain aat2, hits give low values 0.992 | locus YLR039C, strain RIC1, hits give low values 1.15 | locus YLR058C, strain SHM2, hits give low values 1.02 | locus YLR102C, strain apc9, hits give low values 1.03 | locus YLR113W, strain HOG1, hits give low values 1.02 | locus YLR221C, strain rsa3, hits give low values 0.987 | locus YLR258W, strain gsy2, hits give low values 1.02 | locus YLR262C, strain YPT6 (second series), hits give low values 1.02 | locus YLR268W, strain sec22, hits give low values 1.02 | locus YLR320W, strain mms22, hits give low values 0.993 | locus YLR330W, strain CHS5, hits give low values 1.03 | locus YLR342W, strain FKS1 (second series), hits give low values 1.05 | locus YLR342W, strain FKS1, hits give low values 1 | locus YLR357W, strain rsc2, hits give low values 0.984 | locus YLR370C, strain arc18, hits give low values 0.989 | locus YLR371W, strain rom2, hits give low values 1.05 | locus YLR384C, strain iki3, hits give low values 0.995 | locus YLR418C, strain cdc73, hits give low values 1.02 | locus YML016C, strain PPZ1, hits give low values 1.02 | locus YML032C, strain rad52, hits give low values 0.997 | locus YML120C, strain ndi1, hits give low values 0.999 | locus YML124C, strain tub3, hits give low values 1.02 | locus YMR058W, strain fet3, hits give low values 0.98 | locus YMR078C, strain ctf18, hits give low values 1.01 | locus YMR125W, strain sto1, hits give low values 0.984 | locus YMR129W, hits give low values 1.01 | locus YMR205C, strain PFK2, hits give low values 1.06 | locus YMR223W, strain ubp8, hits give low values 1.02 | locus YMR231W, strain pep5, hits give low values 0.996 | locus YMR307W, strain GAS1, hits give low values 1.09 | locus YNL067W, strain RPL9B, hits give low values 1.01 | locus YNL071W, strain lat1, hits give low values 1.01 | locus YNL153C, strain GIM3, hits give low values 1.01 | locus YNL183C, strain NPR1, hits give low values 0.949 | locus YNL209W, strain ssb2, hits give low values 1.01 | locus YNL233W, strain BNI4, hits give low values 1.04 | locus YNL248C, strain rpa49, hits give low values 0.974 | locus YNL250W, strain rad50, hits give low values 1.07 | locus YNL271C, strain bni1, hits give low values 1.01 | locus YNL298W, strain CLA4, hits give low values 0.997 | locus YNL307C, strain MCK1, hits give low values 1.03 | locus YNL322C, strain KRE1 (second series), hits give low values 1 | locus YNL322C, strain KRE1, hits give low values 1 | locus YNR049C, strain mso1, hits give low values 1 | locus YNR052C, strain pop2, hits give low values 1.04 | locus YOL006C, strain TOP1, hits give low values 1.09 | locus YOL012C, strain htz1 0.887 | locus YOL147C, strain pex11, hits give low values 1.02 | locus YOR001W, strain rrp6, hits give low values 0.954 | locus YOR061W, strain CKA2, hits give low values 1.02 | locus YOR069W, strain VPS5, hits give low values 0.999 | locus YOR070C, strain gyp1, hits give low values 1.01 | locus YOR080W, strain dia2, hits give low values 1 | locus YOR083W, strain WHI5, hits give low values 1.06 | locus YOR106W, strain vam3, hits give low values 1.01 | locus YOR136W, strain idh2, hits give low values 1.01 | locus YOR144C, strain elg1, hits give low values 1.01 | locus YOR184W, strain ser1, hits give low values 1 | locus YOR231W, strain MKK1, hits give low values 1.01 | locus YOR265W, strain rbl2, hits give low values 0.996 | locus YOR270C, strain vph1, hits give low values 1.07 | locus YOR290C, strain snf2, hits give low values 0.995 | locus YOR316C, strain cot1, hits give low values 1.01 | locus YPL051W, strain arl3, hits give low values 0.995 | locus YPL055C, strain LGE1, hits give low values 1.07 | locus YPL078C, strain atp4, hits give low values 1.01 | locus YPL106C, strain sse1, hits give low values 0.98 | locus YPL240C, strain hsp82, hits give low values 0.995 | locus YPL241C, strain CIN2, hits give low values 1.02 | locus YPL256C, strain CLN2, hits give low values 0.994 | locus YPR119W, strain clb2, hits give low values 1.01 | locus YPR141C, strain kar3, hits give low values 1.01 | locus YPR163C, strain tif3, hits give low values 1.02 | locus YPR167C, strain met16, hits give low values 1.02 | strain wtn01, hits give low values 1.01

Source: PubChem BioAssay AID1159580 (chemical genetic matrix, 2015)
